{"source": "PubChem BioAssay AID1851", "about": "(National Center for Advancing Translational Sciences (NCATS), 2009)", "note": "Several values for one entry are separate records, joined by “and”; a condition that tells them apart may be missing. Identical values can stand only once. Screen size: about 16,000 compounds; about 4,000 (25%) were called active. Roughly 26% stayed inconclusive and do not appear here. Calls follow the shape of the dose curve; as a rule, active = well fitted curve in the direction sought with a large enough effect; inconclusive = small, poorly fitted or top-dose-only effect, or effect the other way; inactive = no such curve, though single readings can be large or run the other way. Not all results are given here. The source holds several records for some structures; these can differ, active in one and inactive in another. % is scaled to controls: 0 for no effect and ±100 for the full control effect."}
{"molecular_target": "Cytochrome P450 2C9 (Homo sapiens) (UniProt P11712)", "sequence (P11712 whole entry, looked up)": "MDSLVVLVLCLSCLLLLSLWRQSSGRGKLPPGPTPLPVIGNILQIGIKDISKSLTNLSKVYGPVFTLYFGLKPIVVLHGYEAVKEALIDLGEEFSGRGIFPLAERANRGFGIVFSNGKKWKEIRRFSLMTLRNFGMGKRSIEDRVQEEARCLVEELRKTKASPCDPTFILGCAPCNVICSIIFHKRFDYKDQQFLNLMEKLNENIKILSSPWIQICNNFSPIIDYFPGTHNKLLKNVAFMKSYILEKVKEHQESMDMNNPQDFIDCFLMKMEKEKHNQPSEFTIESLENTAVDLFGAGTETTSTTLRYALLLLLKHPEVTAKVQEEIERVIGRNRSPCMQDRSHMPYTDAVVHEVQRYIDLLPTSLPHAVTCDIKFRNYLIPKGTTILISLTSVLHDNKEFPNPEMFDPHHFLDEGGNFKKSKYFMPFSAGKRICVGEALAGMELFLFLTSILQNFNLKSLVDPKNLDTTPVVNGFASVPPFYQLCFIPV", "assay": "Cytochrome panel assay with activity outcomes", "conditions": "recombinant CYP, pro-luciferin dealkylation, luminescence, p450-cyp2c9; series mostly up to 57.1 µM; activity, negative = inhibition: at the top concentration"}
{"smiles": "O=C(O)C[O][Sb][O]CC(=O)O", "activity, negative = inhibition": "3.17% [at 11.4 µM] (inactive)"}
{"smiles": "N=C(N)SCc1ccc(Cl)c2ccccc12", "note": "(tested in a mixture with another compound)", "AC50": "3.98 µM (active)", "activity, negative = inhibition": "9.59% [at 11.4 µM] (inactive)"}
{"smiles": "c1ccc(N2CC3(CCNCC3)C2)cc1", "activity, negative = inhibition": "-15.5% (inactive)"}
{"smiles": "CC[C@H](C)C(=O)O[C@@H]1[C@H](O)[C@@H]2[C@H](CN3C[C@@H](C)CC[C@@H]3[C@@]2(C)O)[C@@H]2C[C@@]34O[C@@]5(O)[C@@H](OC(=O)[C@](C)(O)CC)CC[C@@]3(C)[C@H]5[C@H](OC(C)=O)[C@@H](OC(C)=O)[C@H]4[C@]12O", "activity, negative = inhibition": "23.1% [at 25.6 µM] (inactive)"}
{"smiles": "O=C(Nc1ccccc1)N1CC[C@@]2(CCCN(C(=O)Oc3ccccc3)C2)C1", "activity, negative = inhibition": "inactive"}
{"smiles": "N#Cc1ccc(CN2CCC3(CC2)CCN(C(=O)Oc2ccccc2)CC3)cc1", "activity, negative = inhibition": "12.8% (inactive)"}
{"smiles": "O=[As](O)(O)c1ccc(NCc2ccccc2)cc1", "activity, negative = inhibition": "-7.26% [at 11.4 µM] (inactive)"}
{"smiles": "O=c1[nH]oc2c1CCNC2", "activity, negative = inhibition": "inactive"}
{"smiles": "CCCCn1c(O)c(C=NCCN2CCCCC2)c(=O)[nH]c1=O", "activity, negative = inhibition": "-10.3% (inactive)"}
{"smiles": "NC[C@@H](O)CSP(=O)(O)O", "activity, negative = inhibition": "10.5% [at 11.4 µM] (inactive)"}
{"smiles": "CS(=O)c1ccc(-c2nc(-c3ccc(F)cc3)c(-c3ccncc3)[nH]2)cc1", "note": "(centres undefined)", "AC50": "inactive and 2 µM (active)"}
{"smiles": "Nc1ccc(S(=O)(=O)c2ccc(NCN3C(=O)NC(=O)C(=O)C3=O)cc2)cc1", "activity, negative = inhibition": "7.48% [at 11.4 µM] (inactive)"}
{"smiles": "C=C(C)[C@H]1CC[C@]2(CO)CC[C@]3(C)[C@@H](CC[C@H]4[C@@]5(C)CC[C@@H](O)C(C)(C)[C@@H]5CC[C@@]43C)[C@H]12", "activity, negative = inhibition": "-0.565% [at 25.6 µM] (inactive)"}
{"smiles": "Clc1cc(I)cc(Cl)c1NC1=NCCN1", "activity, negative = inhibition": "8.41% (inactive)"}
{"smiles": "CN1C(=O)COc2c(C(=O)N[C@@H]3CN4CCC3CC4)cc(Cl)cc21", "activity, negative = inhibition": "-4.86% (inactive)"}
{"smiles": "O=C(O)[C@@H]1[C@H](C(=O)O)[C@]2(Cl)C(Cl)=C(Cl)[C@@]1(Cl)C2(Cl)Cl", "activity, negative = inhibition": "-24.4% [at 11.4 µM] (inactive)"}
{"smiles": "CC(C)CC(=O)C[C@H](O)C(Cl)(Cl)Cl", "activity, negative = inhibition": "-21.3% [at 11.4 µM] (inactive)"}
{"smiles": "O=C(Nc1ccccc1)N1CCC2(CC1)CCN(C(=O)Oc1ccccc1)CC2", "activity, negative = inhibition": "-2.26% (inactive)"}
{"smiles": "C=C(CC1(C(C)NP(=O)(c2ccccc2)c2ccccc2)CC1)c1ccccc1", "note": "(centres undefined)", "AC50": "7.94 µM (active)"}
{"smiles": "CCCN(CCC)[C@@H]1CCc2c(OC)cccc2[C@@H]1C", "activity, negative = inhibition": "-6.07% (inactive)"}
{"smiles": "Nc1nnnn1CCO", "activity, negative = inhibition": "-3.83% [at 11.4 µM] (inactive)"}
{"smiles": "NCCCC[C@H](N[C@@H](CCc1ccccc1)C(=O)O)C(=O)N1CCC[C@H]1C(=O)O", "activity, negative = inhibition": "-10.5% [at 25.6 µM] (inactive)"}
{"smiles": "COC(=O)N1CCC2(CCN(CC(C)C)CC2)CC1", "activity, negative = inhibition": "2.36% (inactive)"}
{"smiles": "NCCSC(c1ccccc1)c1ccccc1", "AC50": "1 µM (active)"}
{"smiles": "N#Cc1ccc(CN2CC[C@@]3(CCCNC3)C2)cc1", "activity, negative = inhibition": "-13.8% (inactive)"}
{"smiles": "NS(=O)(=O)c1ccc(-c2ccc([As](=O)(O)O)cc2)cc1", "activity, negative = inhibition": "14.8% [at 11.4 µM] (inactive)"}
{"smiles": "NC(=O)c1cc(N2CC2)c([N+](=O)[O-])cc1[N+](=O)[O-]", "activity, negative = inhibition": "19.9% (inactive)"}
{"smiles": "C[C@@]12CC[C@H]3[C@@H](CCC4=C(O)C(=O)CC[C@]43C)[C@H]1CCC2=O", "activity, negative = inhibition": "8.16% (inactive)"}
{"smiles": "CN1[C@H](CC(=O)c2ccccc2)CCC[C@H]1C[C@H](O)c1ccccc1", "activity, negative = inhibition": "-7.25% (inactive)"}
{"smiles": "COc1cc(CNC(=O)CCCC/C=C\\C(C)C)ccc1O", "AC50": "1.26 µM (active)"}
{"smiles": "CC(C)CCn1c(N)c(C(=O)NCc2cccs2)c2nc3ccccc3nc21", "AC50": "10 µM (active)"}
{"smiles": "CNC[C@H](O)c1ccc(O)cc1", "activity, negative = inhibition": "-2.51% [at 25.6 µM] (inactive)"}
{"smiles": "C[C@H]1CC[C@]2(OC1)O[C@@H]1C[C@@H]3[C@@H]4CC[C@H]5C[C@@H](O)CC[C@]5(C)[C@@H]4CC(=O)[C@@]3(C)[C@H]1[C@@H]2C", "activity, negative = inhibition": "13.6% [at 25.6 µM] (inactive)"}
{"smiles": "Cc1cc(C(C)(C)C)cc(C)c1CC1=NCCN1", "activity, negative = inhibition": "-5.49% (inactive)"}
{"smiles": "COc1cc(N)c(Cl)cc1C(=O)N[C@@H]1CN2CCC1CC2", "AC50": "12.6 µM (active)"}
{"smiles": "CC1=C(CC[C@H](C)CO)O[C@@H]2C[C@@H]3[C@H]4CC[C@H]5C[C@@H](O)CC[C@]5(C)[C@@H]4CC(=O)[C@@]3(C)[C@@H]12", "activity, negative = inhibition": "-6.29% [at 11.4 µM] (inactive)"}
{"smiles": "NCC#Cc1ccccc1", "AC50": "10 µM (active)"}
{"smiles": "CC1=NN(c2ccc(S(=O)(=O)O)cc2C)C(=[OH+])[C@H]1N=Nc1cc(S(=O)(=O)O)ccc1C(=O)O.O.[Cr]", "activity, negative = inhibition": "-5.47% [at 11.4 µM] (inactive)"}
{"smiles": "NC(N)=NCCC[C@H](N)C(=O)O", "activity, negative = inhibition": "-4.67% (inactive)"}
{"smiles": "CC(=O)N1CC[N+](C)(C)CC1", "activity, negative = inhibition": "3.49% (inactive)"}
{"smiles": "CNC(=O)Oc1ccc2c(c1)[C@@]1(C)CCN(C)[C@@H]1N2C", "activity, negative = inhibition": "28.3% [at 25.6 µM] (inactive)"}
{"smiles": "c1ccc2cc(CC3=NCCN3)ccc2c1", "activity, negative = inhibition": "17.4% (inactive)"}
{"smiles": "COCCCN1CCN(c2nnc3n2-c2sc(Br)cc2C(c2ccccc2Cl)=NC3)CC1", "AC50": "12.6 µM (active)"}
{"smiles": "C=C[C@H]1CN2CC[C@@H]1C[C@H]2[C@@H](O)c1ccnc2ccccc12", "activity, negative = inhibition": "inactive"}
{"smiles": "CC(=O)O[C@H]1C[C@@H](O[C@@H]2[C@H](C)O[C@H](O[C@@H]3[C@H](C)O[C@H](O[C@@H]4CC[C@@]5(C)[C@@H](CC[C@]6(C)[C@]5(C)C[C@H](O)[C@]5(C)[C@@H](C7=CC(=O)OC7)CC[C@@]56O)C4)C[C@@H]3O)C[C@@H]2O)O[C@@H](C)[C@H]1O[C@H]1O[C@@H](CO)[C@@H](O)[C@@H](O)[C@@H]1O", "activity, negative = inhibition": "0.428% [at 25.6 µM] (inactive)"}
{"smiles": "O=C(C[C@H](c1ccccc1)c1c(O)c2ccccc2oc1=O)c1ccccc1", "AC50": "0.631 µM (active)"}
{"smiles": "C[C@H](Br)CN(C[C@H](C)Br)c1ccc2c(c1)Cc1ccccc1-2", "AC50": "3.16 µM (active)"}
{"smiles": "CCC(COC(=O)NC)NC(=O)Oc1ccccc1", "note": "(centres undefined)", "activity, negative = inhibition": "21.5% (inactive)"}
{"smiles": "Cc1cc(C)c(-n2c(O)c(C=NCCN3CCOCC3)c(=O)[nH]c2=O)c(C)c1", "activity, negative = inhibition": "49.6% (inactive)"}
{"smiles": "O=C(CNS(=O)(=O)c1ccc(Br)s1)N1CCC2(CC1)OCCO2", "AC50": "11.2 µM (active)"}
{"smiles": "Oc1ccc(CCNCc2cc3c(cc2Br)OCO3)cc1", "activity, negative = inhibition": "-10.6% [at 11.4 µM] (inactive)"}
{"smiles": "Cc1nc2ccccc2c(=O)n1-n1cnnc1", "activity, negative = inhibition": "-22.4% (inactive)"}
{"smiles": "CNC[C@H](O)c1ccc(OC(=O)C(C)(C)C)c(OC(=O)C(C)(C)C)c1", "activity, negative = inhibition": "14.3% [at 25.6 µM] (inactive)"}
{"smiles": "CC[C@H]1C(=O)OC[C@H]1Cc1cncn1C", "activity, negative = inhibition": "-29.2% [at 11.4 µM] (inactive)"}
{"smiles": "NC(=NCCc1ccc(I)cc1)SCCCc1cnc[nH]1", "activity, negative = inhibition": "-14.5% (inactive)"}
{"smiles": "CCOC(=O)c1ncn2c1[C@H]1CCCN1C(=O)c1cc(OC)ccc1-2", "activity, negative = inhibition": "15.1% (inactive)"}
{"smiles": "C[C@]12CC[C@H]3c4ccc(O)cc4CC[C@@H]3[C@H]1CC[C@@H]2OP(=O)(O)O", "activity, negative = inhibition": "12.3% [at 11.4 µM] (inactive)"}
{"smiles": "CCN1CCN(S(=O)(=O)c2ccc(Cl)nc2)CC1", "activity, negative = inhibition": "16% (inactive)"}
